The assay has as its target Glucose transporter (Leishmania mexicana) (UniProt O61059). As to the kind of experiment: ST_JUDE_LEISH: Cytotoxicity at 2uM final concentration against transgenic Leishmania Mexicana promastigotes LmGT2 that are glucose transport deficient and complemented with the L. Mexicana glucose transporter 2. Activity is measured by DNA content using SYBR green in vitro. Type of assay: functional.
Consider `Cc1ccc(N2CCN(C(=O)c3cccc(-c4cncc5nc(-c6ccco6)n(C)c45)c3)CC2)nc1`, for which the inhibition (usually the change of the read-out against control, counted positive when it falls) was determined as 5.39%.

With `CCOc1ccc(-n2nc3c(Cl)nnc(-c4ccccc4)c3c2-c2ccccc2)cc1`, the inhibition was found to be 0.01%.

For the compound `CSCCCN1CCC(O)(c2ccc3oc(C(=O)Nc4ccc5sc(C)nc5c4)cc3c2)CC1`, the inhibition is 14.7%.

As for `Cc1ccccc1OCC(O)CNC1CCC(NCC(O)COc2ccccc2C)CC1` (configuration not stated), the inhibition turned out to be 5.8%.

Take `C/C=C/C=C/C1=NCCc2cc(OCCC)ccc21`: the inhibition was found to be 17.7%.

`CC[C@H](C)CNC(=O)c1cccc(-c2cccc(CN3CCC(N4CCCC4)CC3)c2)n1`: the inhibition is -0.2%.

Take `CC1CN(Cc2ccc(-c3ccc(-c4nc5ccccc5[nH]4)cc3)cc2)CC(C)O1` (configuration not stated): the inhibition is 4.66%.

As to `CC1(C)NC(N)=NC(=N)N1OCCCOc1cc(Cl)cc(Cl)c1`, the inhibition was 2.47%.

For the compound `CC(C)Nc1cc(C(=O)N[C@@H](Cc2ccccc2)[C@H](O)CNC2CCCCC2)cc(N2CCCCS2(=O)=O)c1`, the inhibition came out at 7.2%.

As to `COc1cc2nccc(Nc3cccc(Oc4ccccc4)c3)c2cc1OC`, the inhibition was determined as 9.3%.

Consider `O=C(Nc1ccccc1Oc1ccccc1)NC1CCN(c2ccnc3cc(Cl)ccc23)C1` (configuration not stated), for which the inhibition is 3.25%.

For the compound `Cc1nc2c(c(C)nn2C(C)(C)C)c(C)c1CCC(=O)Nc1ccc(CN2CCCC2)cc1`, the inhibition turned out to be 5.29%.
